Results filed as inconclusive are left out. The source made the active and inactive calls. Unless noted, calls follow the shape of the dose curve; as a rule, active = well fitted curve in either direction with a large enough effect (not every such curve was filed as active); inconclusive = small, poorly fitted or top-dose-only effect, or another doubt; inactive = flat fitted curve, though single readings scatter.
Assays:
[1] = target: Lysosomal acid glucosylceramidase (Homo sapiens) (UniProt P04062); assay: Glucocerebrosidase-p2 (AID 348; in the data active = potency below about 10 µM; also: potency is read from the fitted curve at half-maximal effect); settings: purified GBA, blue fluorogenic substrate, 40 min
Lysosomal acid glucosylceramidase (Homo sapiens), sequence (P04062 whole entry, looked up): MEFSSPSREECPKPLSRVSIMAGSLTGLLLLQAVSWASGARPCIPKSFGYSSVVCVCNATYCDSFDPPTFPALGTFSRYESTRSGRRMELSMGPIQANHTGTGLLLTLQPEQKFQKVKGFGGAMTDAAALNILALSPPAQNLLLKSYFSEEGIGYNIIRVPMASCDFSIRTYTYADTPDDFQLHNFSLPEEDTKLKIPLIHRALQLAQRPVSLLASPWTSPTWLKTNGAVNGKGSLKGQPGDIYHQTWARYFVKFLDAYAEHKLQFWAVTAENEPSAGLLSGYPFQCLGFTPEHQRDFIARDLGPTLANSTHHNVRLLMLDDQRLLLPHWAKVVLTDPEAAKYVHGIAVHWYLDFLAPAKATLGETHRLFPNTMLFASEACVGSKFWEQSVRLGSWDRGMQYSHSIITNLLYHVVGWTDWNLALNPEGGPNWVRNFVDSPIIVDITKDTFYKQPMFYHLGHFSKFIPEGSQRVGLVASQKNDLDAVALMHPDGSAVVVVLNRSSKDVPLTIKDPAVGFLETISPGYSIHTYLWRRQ
Summary of the method: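 Normal human glucocerebrosidase (0.2 nM) with blue fluorogenic substrate (80 uM final) in citrate/phosphate pH 5.9 with 10mM sodium taurocholate, 0.01% tween-20; 40 min RT, NaOH/glycine stop; fluorescence Ex 365/Em 440; AC50 from a titration from 0.6 nM upwards.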

[2] = AP1 Signaling Pathway (AID 357); settings: ME-180 AP-1-bla reporter, EGF-induced, beta-lactamase ratio, 5 h; at 7.69 µM (top of the series) unless noted; also: % is scaled to controls: 0 for no effect and ±100 for the full control effect
Summary of the method: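 ME-180 cells with beta-lactamase reporter under AP-1 response element, stimulated with EC50 EGF; compounds tested in titration series, 5 h at 37 °C. CCF4 substrate added 2.5 h at room temperature; 460/530 nm emission ratio gave %activity and AC50.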

[3] = target: Cytochrome P450 1A2 (Homo sapiens) (UniProt P05177); assay: p450-cyp1a2 (AID 410; calls by dose curve; also: potency is read from the fitted curve at half-maximal effect;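 as to activity change, negative = inhibition: -100% = full effect of reference inhibitor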); settings: recombinant CYP1A2, luciferin-ME demethylation, luminescence; series mostly up to 57 µM
Cytochrome P450 1A2 (Homo sapiens), sequence (P05177 whole entry, looked up): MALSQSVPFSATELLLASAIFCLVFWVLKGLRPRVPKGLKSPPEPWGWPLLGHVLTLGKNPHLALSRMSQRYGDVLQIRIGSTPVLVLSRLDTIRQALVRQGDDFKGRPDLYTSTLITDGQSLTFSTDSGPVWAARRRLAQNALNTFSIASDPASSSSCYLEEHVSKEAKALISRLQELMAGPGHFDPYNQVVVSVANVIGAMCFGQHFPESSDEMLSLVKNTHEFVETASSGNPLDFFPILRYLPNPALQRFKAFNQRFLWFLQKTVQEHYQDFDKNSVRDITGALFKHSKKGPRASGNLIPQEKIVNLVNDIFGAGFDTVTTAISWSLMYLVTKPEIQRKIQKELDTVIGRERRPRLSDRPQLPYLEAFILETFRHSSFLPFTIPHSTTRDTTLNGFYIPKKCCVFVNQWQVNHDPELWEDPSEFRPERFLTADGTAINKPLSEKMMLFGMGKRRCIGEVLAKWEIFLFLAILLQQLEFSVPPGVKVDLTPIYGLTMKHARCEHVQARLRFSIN
Summary of the method: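 20nM CYP1A2, 100uM Luciferin-ME (=Km), 100mM KPO4; cpd 10 min RT; +NADPH regen, 60 min RT; stop/detect 20 min; luminescence. Normalized to furafylline 57 uM = full inhibition.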

[4] = NFAT Signaling Pathway (AID 444); settings: Jurkat NFAT-bla M1, carbachol, beta-lactamase ratio, 5 h; at 7.69 µM (top of the series) unless noted;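 also: carbachol stimulus at about its EC50 of 1 µM final; % is scaled to controls: 0 for no effect and ±100 for the full control effect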
Summary of the method: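 Jurkat cells carrying an NFAT-driven β-lactamase reporter and co-transfected muscarinic M1 receptor were treated with compound plus carbachol (1 uM final, an EC50 level) for 5 h at 37 °C. CCF4 loading followed for 1 h at RT; 460/530 nm ratio gave %activity.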

[5] = Stat Signaling Pathway (AID 446); settings: ME-180 (cervical carcinoma) SIE beta-lactamase reporter, IL-6 stimulated, 5 h; at 7.69 µM (top of the series) unless noted;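 also: ME-180 cervical cancer cells given 40 pM IL-6 alongside compound; SIE-controlled beta-lactamase reporter measured as 460/530 nm FRET emission ratio; % is scaled to controls: 0 for no effect and ±100 for the full control effect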
Summary of the method: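 Compound effects on IL-6-induced STAT reporter activity were measured in ME-180 cells. After overnight culture, cells were co-treated with 40 pM IL-6 for 5 hrs before beta-lactamase substrate loading at room temperature.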

[6] = target: Glucocorticoid receptor (Homo sapiens) (UniProt P04150); assay: GR-EFC Redistribution (AID 451; calls by dose curve; also: potency is read from the fitted curve at half-maximal effect); settings: CHO-K1 GR-EFC translocation, beta-gal luminescence, 2 h
Glucocorticoid receptor (Homo sapiens), sequence (P04150 whole entry, looked up, the tested form may be a part): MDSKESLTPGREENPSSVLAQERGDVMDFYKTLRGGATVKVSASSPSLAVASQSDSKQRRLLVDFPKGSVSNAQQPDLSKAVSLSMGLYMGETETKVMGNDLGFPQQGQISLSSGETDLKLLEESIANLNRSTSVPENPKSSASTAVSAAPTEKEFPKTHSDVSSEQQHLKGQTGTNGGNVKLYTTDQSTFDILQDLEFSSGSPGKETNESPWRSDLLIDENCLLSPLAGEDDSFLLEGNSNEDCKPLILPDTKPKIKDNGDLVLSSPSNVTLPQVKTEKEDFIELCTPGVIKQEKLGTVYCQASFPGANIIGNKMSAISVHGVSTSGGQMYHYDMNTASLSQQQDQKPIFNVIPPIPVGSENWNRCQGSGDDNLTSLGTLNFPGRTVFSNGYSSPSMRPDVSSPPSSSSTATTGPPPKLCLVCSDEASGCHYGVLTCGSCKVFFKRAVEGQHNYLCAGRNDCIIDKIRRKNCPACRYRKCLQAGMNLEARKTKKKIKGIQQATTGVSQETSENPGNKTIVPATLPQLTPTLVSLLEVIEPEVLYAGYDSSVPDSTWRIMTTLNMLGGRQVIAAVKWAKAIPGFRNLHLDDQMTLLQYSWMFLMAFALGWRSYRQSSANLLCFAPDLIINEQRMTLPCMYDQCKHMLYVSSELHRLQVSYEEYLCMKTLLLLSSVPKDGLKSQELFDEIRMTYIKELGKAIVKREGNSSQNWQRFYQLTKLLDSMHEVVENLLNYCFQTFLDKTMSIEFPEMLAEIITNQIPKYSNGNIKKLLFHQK
Summary of the method: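 CHO-K1 cells stably expressing nuclear-localized β-gal enzyme acceptor and GR fused C-terminally to the enzyme donor fragment; ligand-driven nuclear translocation restores β-gal by complementation. Compounds titrated up to 46 uM final, 2 h at 37 °C; luminescence read.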

[7] = target: Mitogen-activated protein kinase 10 (Mus musculus) (UniProt Q61831); assay: JNK3 AlphaScreen Assay (AID 530); settings: JNK3 lysate, c-Jun phosphorylation; series mostly up to 57.1 µM;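 also: kinase came from lysate of stimulated human HepG2 cells; signal reports phosphorylation of biotinylated GST-cJun 1-79 at Ser73 with 10 µM ATP; % is scaled to controls: 0 for no effect and ±100 for the full control effect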
Summary of the method: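 Biotinylated GST-cJun(1-79) served as substrate for JNK3 in HepG2 lysates stimulated with IL-1beta and TNF-alpha. ATP was 10 uM final, pH 7.6. Ser73 phosphorylation was quantified by AlphaScreen (680 nm excitation).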

[8] = target: 3',5'-cyclic-AMP phosphodiesterase 4B (Homo sapiens) (UniProt Q07343); assay: qHTS Assay for Inhibitors of PDE-IV (AID 607; active = well fitted activation curve with a large enough effect in the main read-out, with a control signal flat, not every such curve was filed as active; also: % of control where 0% means no effect); settings: HEK293 ACTOne CNG channel cells, membrane potential fluorescence; series mostly up to 22.9 µM
3',5'-cyclic-AMP phosphodiesterase 4B (Homo sapiens), sequence (Q07343 whole entry, looked up): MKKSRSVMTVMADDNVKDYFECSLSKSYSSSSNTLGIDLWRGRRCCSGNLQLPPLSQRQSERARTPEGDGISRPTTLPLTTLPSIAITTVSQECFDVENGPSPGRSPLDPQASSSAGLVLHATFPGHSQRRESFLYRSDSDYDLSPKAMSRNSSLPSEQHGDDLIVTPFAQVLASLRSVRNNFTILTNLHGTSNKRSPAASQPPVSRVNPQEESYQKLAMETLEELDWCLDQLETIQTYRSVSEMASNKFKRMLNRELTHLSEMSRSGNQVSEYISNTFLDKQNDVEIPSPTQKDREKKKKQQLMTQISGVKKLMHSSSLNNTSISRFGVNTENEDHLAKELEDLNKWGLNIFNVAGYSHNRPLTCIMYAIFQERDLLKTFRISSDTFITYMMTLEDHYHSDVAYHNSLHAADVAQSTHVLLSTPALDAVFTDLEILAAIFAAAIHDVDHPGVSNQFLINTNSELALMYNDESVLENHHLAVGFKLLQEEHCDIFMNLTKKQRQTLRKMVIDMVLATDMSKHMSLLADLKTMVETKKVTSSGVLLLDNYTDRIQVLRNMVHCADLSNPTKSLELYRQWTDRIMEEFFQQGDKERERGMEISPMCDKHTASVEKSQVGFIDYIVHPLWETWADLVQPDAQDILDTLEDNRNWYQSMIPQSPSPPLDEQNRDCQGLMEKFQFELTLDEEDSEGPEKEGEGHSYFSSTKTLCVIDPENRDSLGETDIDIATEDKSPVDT
Summary of the method: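 ACTOne HEK293 cells carry a modified cAMP-gated CNG channel and express endogenous PDE4; plated 1000 cells/well, compounds up to 22.9 uM final. Membrane-potential dye fluorescence (ex 535/em 590) was read; parental cells received 10 uM forskolin + 100 uM RO 20-1724.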

[9] = qHTS Assay for Lipid Storage Modulators (AID 1519; calls by dose curve); settings: Drosophila S3 cells, BODIPY lipid droplet/cell ratio, laser cytometry, cells loaded with oleic acid; for activity change, negative = inhibition: at 57.5 µM (top of the series)
Summary of the method: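 Cells seeded at 5,000 per well were treated with compounds over a concentration series and loaded with oleic acid (400 uM, as added). Lipid droplet fluorescence (488 nm excitation, 500-530 nm channel) was read by laser-scanning cytometry and normalized to 20 uM Triacsin C.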

[10] = Primary qHTS for small molecule stabilizers of the endoplasmic reticulum resident proteome: Secreted ER Calcium Modulated Protein (SERCaMP) assay (AID 1508630; active = well fitted inhibition curve with a large enough effect; also: % is scaled to controls: 0 for no effect and ±100 for the full control effect); settings: SH-SY5Y GLuc-SERCaMP (Gaussia luciferase released on ER calcium loss) secretion, thapsigargin, luminescence; series mostly up to 38.4 µM
Summary of the method: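 The SH-SY5Y reporter protocol was run at 3 concentrations up to 38.3 uM (primary) or 11 concentrations (follow-up): 16 h compound, 100 nM thapsigargin for 4 h, then extracellular luciferase luminescence.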

[11] = measured here: cell count channel max response
[12] = measured here: lipid channel max response

CC(C)NC(=O)N1CCC2(CC1)CCN(S(C)(=O)=O)CC2
Potency [1]: > 11.4 µM (inactive) | activity change, negative = inhibition [2]: -12.4% (inactive) | Potency [3]: inactive | activity change, negative = inhibition [4]: 6.9% (inactive) | activity, negative = inhibition [5]: 4.06% (inactive) | Potency [6]: > 46 µM (inactive) | outcome [7]: inactive | Potency [8]: inactive | activity change, negative = inhibition [9]: -0.0632% (inactive) | max response [9, 11]: 6.33% | max response [9, 12]: 5.94% | Potency [10]: inactive

O=C(c1csnn1)N1CCC[C@@]2(CCN(c3ncccn3)C2)C1
Potency [1]: > 11.4 µM (inactive) | activity change, negative = inhibition [2]: -0.372% (inactive) | Potency [3]: 12.6 µM (active) | activity change, negative = inhibition [4]: 8.43% (inactive) | activity, negative = inhibition [5]: 1.56% (inactive) | Potency [6]: > 46 µM (inactive) | outcome [7]: inactive | Potency [8]: inactive | activity change, negative = inhibition [9]: 7.22% (inactive) | max response [9, 11]: 8.99% | max response [9, 12]: 21.1% | Potency [10]: inactive

Cc1noc(C)c1C(=O)N1CCC2(CC1)CN(C(=O)Nc1cccc(F)c1)C2
Potency [1]: > 11.4 µM (inactive) | activity change, negative = inhibition [2]: 6.42% (inactive) | Potency [3]: inactive | activity change, negative = inhibition [4]: 19.9% (inactive) | activity, negative = inhibition [5]: 0.457% (inactive) | Potency [6]: > 46 µM (inactive) | outcome [7]: inactive | Potency [8]: inactive | activity change, negative = inhibition [9]: 1.43% (inactive) | max response [9, 11]: -7.63% | max response [9, 12]: -0.901% | Potency [10]: inactive

CS(=O)(=O)N1CCC2(CCCN(C(=O)Nc3ccccc3)C2)CC1
Potency [1]: > 11.4 µM (inactive) | activity change, negative = inhibition [2]: -5.5% (inactive) | Potency [3]: 15.8 µM (active) | activity change, negative = inhibition [4]: 11% (inactive) | activity, negative = inhibition [5]: 3.16% (inactive) | Potency [6]: > 46 µM (inactive) | outcome [7]: inactive | Potency [8]: inactive | activity change, negative = inhibition [9]: 1.48% (inactive) | max response [9, 11]: 3.7% | max response [9, 12]: 9.01% | Potency [10]: inactive

O=C(c1ccncc1)N1CCC2(CC1)CN(c1ncccn1)C2
Potency [1]: > 11.4 µM (inactive) | activity change, negative = inhibition [2]: 7.49% (inactive) | Potency [3]: 6.31 µM (active) | activity change, negative = inhibition [4]: 6.22% (inactive) | activity, negative = inhibition [5]: -10.2% (inactive) | Potency [6]: > 46 µM (inactive) | outcome [7]: inactive | Potency [8]: inactive | activity change, negative = inhibition [9]: 0.437% (inactive) | max response [9, 11]: 22.4% | max response [9, 12]: 23.6% | Potency [10]: inactive

COc1ccc(NC(=O)N2CC3(CCN(S(C)(=O)=O)CC3)C2)cc1
Potency [1]: > 11.4 µM (inactive) | activity change, negative = inhibition [2]: -11.2% (inactive) | Potency [3]: inactive | activity change, negative = inhibition [4]: 24.5% (inactive) | activity, negative = inhibition [5]: 5.18% (inactive) | Potency [6]: > 46 µM (inactive) | outcome [7]: inactive | Potency [8]: inactive | activity change, negative = inhibition [9]: 4.64% (inactive) | max response [9, 11]: -10.6% | max response [9, 12]: -5.17% | Potency [10]: inactive

CC(C)NC(=O)N1CC[C@@]2(CCCN(C(=O)c3cccn3C)C2)C1
Potency [1]: > 11.4 µM (inactive) | activity change, negative = inhibition [2]: 12.3% (inactive) | Potency [3]: inactive | activity change, negative = inhibition [4]: -8.88% (inactive) | activity, negative = inhibition [5]: -1.46% (inactive) | Potency [6]: > 46 µM (inactive) | outcome [7]: inactive | Potency [8]: inactive | activity change, negative = inhibition [9]: 3.5% (inactive) | max response [9, 11]: -17.7% | max response [9, 12]: -8.74% | Potency [10]: inactive
